NS1 function inh: inhibitors of influenza NS1 protein function | Potency, µM (doses to about 46.1 µM), for inactives: top-dose activity, positive = more growth | 270,000 compounds, 0.4% hits; calls by dose curve; further: actives are rising curves; nearly all actives have a fitted effect of over 50% in size
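Read-out: OD600 growth recovery of NS1-expressing budding yeast. Cells grown overnight at 30C in -URA glucose medium, washed, resuspended and diluted 1:100 in 2% galactose assay medium, pH 6.0. Same strain lacking NS1 served as positive control.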
TbPYK inhibitor: inhibitors of Trypanosoma brucei pyruvate kinase | Q57TT1 | TbPYK enzyme, Kinase-Glo Plus ATP luminescence, 45 min | Potency, µM (doses to about 76.8 µM), inactives show at the top dose activity, negative = inhibition, most hits filed as inhibitors | 410,000 compounds, 0.12% hits | AID 624173; further: on the % scale 0 is the no-effect control and ±100 the full control effect; nearly all actives have a fitted effect of over 50% in size
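Quantitative HTS: titrated library compounds versus trypanosomal pyruvate kinase in TEA buffer (pH 7.2) containing KCl, MgCl2, BSA and Tween-20. Reactions were initiated with ADP, 130 uM final. Kinase-Glo Plus luminescence was read after 45 min at RT.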
LmPK inhibitor: inhibitors of Leishmania mexicana pyruvate kinase; purified LmPK, Kinase-Glo ATP luminescence, 1 h; Potency, µM (highest dose often 57.5 µM), without a hit: at the highest dose activity change, negative = inhibition, hits mostly inhibitors; 290,000 compounds, 0.37% hits; further: on the % scale 0 is the no-effect control and ±100 the full control effect
Target sequence (Q27686 whole entry, looked up): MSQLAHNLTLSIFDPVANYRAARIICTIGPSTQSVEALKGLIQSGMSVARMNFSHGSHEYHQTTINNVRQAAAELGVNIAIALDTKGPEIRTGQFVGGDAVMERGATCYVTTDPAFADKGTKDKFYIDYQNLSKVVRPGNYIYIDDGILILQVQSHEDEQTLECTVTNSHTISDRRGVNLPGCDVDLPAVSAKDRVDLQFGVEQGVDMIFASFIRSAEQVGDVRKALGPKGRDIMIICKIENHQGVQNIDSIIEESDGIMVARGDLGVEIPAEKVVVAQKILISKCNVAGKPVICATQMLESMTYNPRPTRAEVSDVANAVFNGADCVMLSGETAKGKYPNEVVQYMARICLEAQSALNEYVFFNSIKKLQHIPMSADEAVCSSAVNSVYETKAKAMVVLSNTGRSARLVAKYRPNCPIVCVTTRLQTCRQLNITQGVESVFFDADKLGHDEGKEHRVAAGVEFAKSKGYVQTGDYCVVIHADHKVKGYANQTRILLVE
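Kinase-Glo luminescence read after 1 h RT reaction of 0.1 nM LmPK with 0.5 mM PEP and 0.1 mM ADP. Activity scaled between uninhibited and enzyme-free controls.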
RE007 growth inh: less growth of the S. pombe RE007 Vpr strain; S. pombe RE007 Vpr strain, BacTiter-Glo ATP luminescence, 24 h; Potency, µM (doses to about 92.2 µM), for the others: at the highest dose activity change, negative = less growth, hits mostly inhibitors; 360,000 compounds, 0.21% hits; AID 651644; active means well fitted falling curve with a large enough effect; inconclusive means small, poorly fitted or top-dose-only effect; inactive means no such curve, though single readings can be large or run the other way; further: on the % scale 0 is the no-effect control and ±100 the full control effect; nearly all actives have a fitted effect of over 50% in size
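Fission yeast strain RE007, carrying one chromosomally integrated HIV-1 vpr copy, was seeded at OD 0.01 in PMG+AL medium with 23 nL pinned compound. After 24 h at 30 °C and 99% humidity, viability was read by BacTiter-Glo luminescence.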
Starred values were filed as active, the others as inactive; [ ] = another dose, or the depositor's remark. A selection: hits, their analogues and other compounds. The true share with any hit is near 0.77%. Unless noted, the call rests on the fitted dose curve; in most records, active means well fitted curve in the direction sought with a large enough effect; inconclusive means small, poorly fitted or top-dose-only effect, or another doubt; inactive means no such curve, though single readings can be large; an effect the other way counts as inactive or inconclusive. Potency means the concentration at half of the fitted maximal effect.

Screening COc1ccc2nc(-c3cccc(N)c3)[nH]c2c1 returned NS1 function inh 15%, TbPYK inhibitor -7%, LmPK inhibitor 22µM* and RE007 growth inh -9%.
For CC(C)c1nn2c(=O)cc(COC(=O)c3cccs3)nc2s1 the results were TbPYK inhibitor -10%.
For Cc1ccccc1Cn1c2ccccc2c2cnn(CC(=O)NCCc3ccccc3)c(=O)c21 the results were TbPYK inhibitor -5%.
COc1ccc(/C(N)=N/OC(=O)c2ccco2)cc1 was read as NS1 function inh 2%, TbPYK inhibitor -20%, LmPK inhibitor 11µM* and RE007 growth inh -22%.
Screening O=C(/C=C/c1ccc(Cl)cc1)c1cccnc1 returned NS1 function inh -118%, TbPYK inhibitor -10%, LmPK inhibitor -4% and RE007 growth inh 28µM*.
Screening Nc1ccc2c(c1)C(=O)c1ccccc1-2 returned TbPYK inhibitor -3% and RE007 growth inh -10%.
O=S(=O)(Nc1ccc(N2CCOCC2)cc1)c1ccccc1 was read as NS1 function inh 5%, TbPYK inhibitor 1%, LmPK inhibitor 5% and RE007 growth inh -1%.
Screening COC(=O)c1sccc1S(=O)(=O)N(CC(=O)NCc1ccc(F)cc1)c1ccccc1 returned TbPYK inhibitor -3%.
O=C(c1[nH]c2ccccc2c1Sc1ccc(Cl)cc1)N1CCCCC1 was read as TbPYK inhibitor -4%.
O=C(Nc1nc(-c2ccc(Cl)cc2)cs1)C1CCCO1 (stereo unspecified) was read as TbPYK inhibitor 3%, LmPK inhibitor -1% and RE007 growth inh 22µM*.
COc1cccc(C2=NOC(C(=O)Nc3ccc(OC)c(OC)c3)C2)c1 (stereo unspecified) was read as NS1 function inh -70%, TbPYK inhibitor -2%, LmPK inhibitor -1% and RE007 growth inh 3%.
`COc1ccc2[nH]c(S(=O)Cc3ncc(C)c(OC)c3C)nc2n1` (stereo unspecified) gave TbPYK inhibitor -13%.
`COc1cc(C)cc2c(-c3c(O)cc(O)c4c3C[C@H](C)N[C@@H]4C)cc(-c3cc(-c4c(O)cc(O)c5c4C[C@H](C)N[C@@H]5C)c4cc(C)cc(OC)c4c3O)c(O)c12` gave NS1 function inh 7.9µM*.
For CC1(OC(=O)C2CCCC2)C(=O)C=C2C=C(c3ccsc3)N(c3ccc(CO)cc3)C=C2C1=O (stereo unspecified) the results were LmPK inhibitor -10%[11.5 µM].
Nc1cccc(-c2nc3ccc(N)cc3s2)c1 was read as NS1 function inh -12%, TbPYK inhibitor inconclusive, LmPK inhibitor 13µM* and RE007 growth inh -24%.
O=C1[C@H]2C(c3ccccc3)=NN(c3ccccc3)[C@H]2C(=O)N1c1ccccc1 was read as TbPYK inhibitor 7%, LmPK inhibitor 10% and RE007 growth inh -1%.
Screening Cc1cc(=O)[nH]c2nnc(SCc3ccccc3F)n12 returned TbPYK inhibitor -9%.
`C/C(=N\NC(=O)c1ccccc1NC(=O)c1ccc(Cl)cc1)c1ccncc1` gave TbPYK inhibitor inconclusive, LmPK inhibitor inconclusive and RE007 growth inh 4µM*.
Cc1ccc(C(=O)O/N=C(\N)c2ccccn2)c(C)c1 was read as NS1 function inh -58%, TbPYK inhibitor inconclusive, LmPK inhibitor 6.3µM* and RE007 growth inh 35µM*.
Screening CN(C)C(=O)C(=O)c1c(-c2ccccc2)cc2ccccn12 returned NS1 function inh -20%, TbPYK inhibitor -2%, LmPK inhibitor 4% and RE007 growth inh 9%.
Screening CCOC(=O)c1ccc(NC(=O)Cn2nc(SC)c(S(=O)(=O)c3ccc(Cl)cc3)c2N)cc1 returned TbPYK inhibitor 1%.
Screening N#Cc1cc(-c2ccccc2)[nH]c1-c1nccc2ccccc12 returned NS1 function inh -19%, TbPYK inhibitor -2% and LmPK inhibitor 1%.
Screening C[C@@H]1CC=C[C@H]2[C@H]1C(=O)N(Cc1ccccc1)[C@H]2c1ccc(-c2ccc(F)cc2)cc1F returned NS1 function inh -13%, TbPYK inhibitor 4%, LmPK inhibitor -4% and RE007 growth inh 24%.
O=C(CCN1CCc2ccccc2C1)c1ccc2c(c1)OCCO2 was read as NS1 function inh -57%, TbPYK inhibitor -24%, LmPK inhibitor 5% and RE007 growth inh 7.9µM*.
